# Data taken from PubChem BioAssay (Tox21).
# A number with no mark means an inactive call. Records with an inconclusive call do not appear. Entries that show only a call come without a potency. Activity calls are given as the source filed them. Unless noted, calls follow the shape of the dose curve; as a rule, active = well fitted curve in the direction sought with a large enough effect in the repeat runs; inconclusive = weak or mixed curves; inactive = no such curve, though single readings can be large; an effect the other way counts as inactive or inconclusive.
# Tests used:
# [1] = qHTS assay to identify small molecule agonists of the constitutive androstane receptor (CAR) signaling pathway - cell viability counter screen (AID 1224836); also: nearly all actives have a fitted effect of over 45% in size
# Procedure, shortened: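 Cell viability multiplexed with the CAR agonist screen: CellTiter-Fluor fluorescence after 23 hr at 37 C. HepG2-CYP2B6-hCAR cells got compounds at 15 concentrations with PK11195 at 0.75 uM final.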
# [2] = qHTS assay to identify small molecule antagonists of the constitutive androstane receptor (CAR) signaling pathway - cell viability counter screen (AID 1224837); also: nearly all actives have a fitted effect of over 45% in size
# Procedure, shortened: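 Counter screen run in HepG2-CYP2B6-hCAR cells: 4 hr settle, compound titration (15 concentrations) with 50 nM CITCO, 23 hr at 37 C/5% CO2, CellTiter-Fluor fluorescence.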
# [3] = qHTS assay to identify small molecule agonists of the hypoxia (HIF-1) signaling pathway - cell viability counter screen (AID 1224844; calls by dose curve; also: nearly all actives have a fitted effect of over 50% in size; also: potency is read from the fitted curve at half-maximal effect)
# Procedure, shortened: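 Cells (HRE-bla ME-180, 2,000 per well) sat 5 hrs at 37C, got compound for 17 hrs, were read for CCF4-AM FRET, and were finally lysed with CellTiter-Glo for a 30 min room-temperature luminescence read.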
# [4] = qHTS assay to identify small molecule agonists of H2AX (AID 1224845; active = well fitted activation curve with a large enough effect in the signal ratio in the repeat runs, not every such curve was filed as active; the % refers to the signal ratio)
# Procedure, shortened: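 Phospho-H2AX Ser139 measured by HTRF (ex 320 nm; em 665 and 620 nm) after 24 hr antibody incubation. Compounds, 15 concentrations, 0.76% DMSO, were applied to CHO-K1 cells for 3hr at 37C before lysis.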
# [5] = qHTS assay to identify small molecule agonists of the hypoxia (HIF-1) signaling pathway (AID 1224846; active = well fitted activation curve with a large enough effect in the signal ratio in the repeat runs, not every such curve was filed as active; the % refers to the signal ratio)
# Procedure, shortened: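 A low-serum medium (0.5% dialyzed FBS) holding 2,000 HRE-bla ME-180 cells per well is preincubated for 5 hrs, dosed with compounds by pintool, and kept a further 17 hrs at 37C, 5% CO2 before CCF4-AM FRET detection of beta-lactamase.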
# [6] = A CellTox Green Cytotoxicity Assay to monitor cytotoxicity in HEK293 cells - 0 hour (AID 1224869); also: nearly all actives have a fitted effect of over 50% in size
# Procedure, shortened: (§1)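 Fluorescence intensity, read at 0, 8, 16, 24, 32 and 40 h of compound treatment, reflected dye binding to DNA of dead HEK293 cells; compounds (23 nL, DMSO) were added 5 h after plating cells with reagent.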
# [7] = qHTS RealTime-Glo MT Cell Viability Assay in HepG2 cells - 40 hour (AID 1224870); also: nearly all actives have a fitted effect of over 50% in size; also: potency is read from the fitted curve at half-maximal effect
# Procedure, shortened: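 Real-time viability: cells seeded at 600 per well together with NanoLuc and cell-permeant prosubstrate, compounds added after 5 h incubation. Luminescence tracked at 0, 8, 16, 24, 32 and 40 h of exposure.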
# [8] = A CellTox Green Cytotoxicity Assay to monitor cytotoxicity in HEK293 cells - 40 hour (AID 1224871); also: nearly all actives have a fitted effect of over 45% in size
# Procedure, shortened: as §1
# [9] = target: Nuclear receptor subfamily 1 group I member 3 (Homo sapiens) (UniProt Q14994); assay: qHTS assay to identify small molecule antagonists of the constitutive androstane receptor (CAR) signaling pathway (AID 1224838);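 also: HepG2 cells stably expressing hCAR with CYP2B6 luciferase reporter stimulated by CITCO; nearly all actives have a fitted effect of over 40% in size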
# Procedure, shortened: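 Cell line: HepG2 double-stable for hCAR and CYP2B6-2.2kb reporter. Agonist: CITCO, 50 nM final. Compounds: 15 concentrations, 24 h, 37 C. Detection: ONE-Glo luminescence.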
# [10] = target: Nuclear receptor subfamily 1 group I member 3 (Homo sapiens) (UniProt Q14994); assay: qHTS assay to identify small molecule agonists of the constitutive androstane receptor (CAR) signaling pathway (AID 1224839);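 also: HepG2 cells stably carrying human CAR and a CYP2B6 luciferase reporter; nearly all actives have a fitted effect of over 15% in size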
# Procedure, shortened: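 Luminescent ONE-Glo read-out after 24 hr, 37 C exposure of double-stable HepG2-CYP2B6-hCAR reporter cells to a 15-point compound series, in the presence of 0.75 uM PK11195 (final).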
# [11] = qHTS assay to identify small molecule antagonists of the estrogen related receptor signaling pathway with the pleiotropic PPARgamma coactivator (PGC) from Tox21 10K library (AID 1224841; call rule not given here; also: potency is read from the fitted curve at half-maximal effect; actives are mostly falling curves and most rising ones were filed inactive; nearly all actives have a fitted effect of over 50% in size)
# Procedure, shortened: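 qHTS antagonist format: PGC/ERR cells, 2k/well, compound in DMSO by pin transfer after 6 h attachment, 18 h treatment at 37 C, One-Glo luminescence read at 30 min.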
# [12] = qHTS assay to identify small molecule agonists of the estrogen related receptor signaling pathway with the pleiotropic PPARgamma coactivator (PGC) from Tox21 10K library (AID 1224842); also: nearly all actives have a fitted effect of over 15% in size
# Procedure, shortened: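 Luminescence from One-Glo (30 min, room temperature) measured after PGC/ERR cells had 18 h at 37 C with pinned compound (23 nL in DMSO). Cells had been seeded at 2,000 per well and pre-incubated 6 h.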
# [13] = target: Thyrotropin receptor (Homo sapiens) (UniProt P16473); assay: qHTS assay to identify small molecule agonists of the thyroid stimulating hormone receptor (TSHR) signaling pathway (AID 1224843; calls by dose curve; also: nearly all actives have a fitted effect of over 45% in size)
# Procedure, shortened: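 Screening of the Tox21 10K collection used HEK293 cells engineered with TSHR at 800 cells per well. After a 30-min room-temperature compound exposure, HTRF cAMP reagents were added and fluorescence recorded 1 h later.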
# [14] = qHTS assay to identify small molecule agonists of H2AX - cell viability counter screen (AID 1224847; calls by dose curve;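 also: wild-type CHO-K1 cells; top concentration of the series differs between compounds; nearly all actives have a fitted effect of over 30% in size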)
# Procedure, shortened: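 Counter-screen for viability: CellTiter-Glo ATP luminescence read after 3 h compound treatment (15-point titration, 0.76% DMSO final) of CHO-K1 cells at 37C, with 30 min room-temperature reagent incubation.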
# [15] = qHTS assay to identify small molecule antagonists of the estrogen related receptor (ERR) signaling pathway from Tox21 library (AID 1224848)
# Procedure, shortened: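 Antagonist-mode screen of the Tox21 10K library in an NTP-provided ERR reporter cell line; 18 h compound exposure at 37 C, luminescence measured with ONE-Glo.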
# [16] = qHTS assay to identify small molecule agonists of the estrogen related receptor (ERR) signaling pathway from Tox21 library (AID 1224849; calls by dose curve; also: nearly all actives have a fitted effect of over 15% in size); conditions: ERR reporter cell line, ONE-Glo luciferase, 18 h; at 92.4 µM (top of the series)
# Procedure, shortened: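 Screening used an NTP-provided ERR luciferase cell line. Compounds in DMSO were added 6 h after seeding and left 18 h at 37 C before a 30 min ONE-Glo step and luminescence reading.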
# [17] = qHTS RealTime-Glo MT Cell Viability Assay in HepG2 cells - 24 hour (AID 1224867); also: nearly all actives have a fitted effect of over 50% in size
# Procedure, shortened: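 Viability was tracked continuously by NanoLuc luminescence from prosubstrate reduced by living HepG2 cells, at successive time points over 40 h of compound exposure. Cells with reagent were preincubated 5 h at 37 °C before compound addition.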
# [18] = qHTS RealTime-Glo MT Cell Viability Assay in HEK293 cells - 32 hour (AID 1224868); also: nearly all actives have a fitted effect of over 50% in size; also: potency is read from the fitted curve at half-maximal effect
# Procedure, shortened: (§2)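 Viability tracked continuously by luminescence as live cells reduce a prosubstrate for NanoLuc; HEK293 cells preincubated 5 h, compound-treated at 37 C, and read at 0, 8, 16, 24, 32 and 40 h.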
# [19] = qHTS RealTime-Glo MT Cell Viability Assay in HEK293 cells - 16 hour (AID 1224872)
# Procedure, shortened: as §2
# [20] = qHTS assay to identify small molecule antagonists of the estrogen related receptor signaling pathway with the pleiotropic PPARgamma coactivator (PGC) from Tox21 10K library - cell viability counter screen (AID 1224840; active = well fitted cell-killing curve with a large enough effect in the repeat runs, not every such curve was filed as active; also: nearly all actives have a fitted effect of over 40% in size)
# Procedure, shortened: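 Following seeding of 2,000 PGC/ERR cells/well and 6 hours' incubation, test compounds were delivered in DMSO. The plates then sat 17.5 hours at 37 C before a fluorogenic live-cell protease reagent (CellTiter-Fluor) was read after 30 min.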
# Sequence of Nuclear receptor subfamily 1 group I member 3 (Homo sapiens) (Q14994 whole entry, looked up): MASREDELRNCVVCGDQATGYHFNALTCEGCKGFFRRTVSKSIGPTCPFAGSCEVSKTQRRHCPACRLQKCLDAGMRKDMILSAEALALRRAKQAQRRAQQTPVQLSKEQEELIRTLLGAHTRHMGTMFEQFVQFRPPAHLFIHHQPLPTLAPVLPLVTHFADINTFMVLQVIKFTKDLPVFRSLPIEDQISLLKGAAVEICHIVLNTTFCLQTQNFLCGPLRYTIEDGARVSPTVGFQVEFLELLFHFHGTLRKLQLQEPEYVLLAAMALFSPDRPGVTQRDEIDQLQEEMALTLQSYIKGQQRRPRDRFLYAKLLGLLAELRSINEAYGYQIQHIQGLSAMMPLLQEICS
# Sequence of Thyrotropin receptor (Homo sapiens) (P16473 whole entry, looked up): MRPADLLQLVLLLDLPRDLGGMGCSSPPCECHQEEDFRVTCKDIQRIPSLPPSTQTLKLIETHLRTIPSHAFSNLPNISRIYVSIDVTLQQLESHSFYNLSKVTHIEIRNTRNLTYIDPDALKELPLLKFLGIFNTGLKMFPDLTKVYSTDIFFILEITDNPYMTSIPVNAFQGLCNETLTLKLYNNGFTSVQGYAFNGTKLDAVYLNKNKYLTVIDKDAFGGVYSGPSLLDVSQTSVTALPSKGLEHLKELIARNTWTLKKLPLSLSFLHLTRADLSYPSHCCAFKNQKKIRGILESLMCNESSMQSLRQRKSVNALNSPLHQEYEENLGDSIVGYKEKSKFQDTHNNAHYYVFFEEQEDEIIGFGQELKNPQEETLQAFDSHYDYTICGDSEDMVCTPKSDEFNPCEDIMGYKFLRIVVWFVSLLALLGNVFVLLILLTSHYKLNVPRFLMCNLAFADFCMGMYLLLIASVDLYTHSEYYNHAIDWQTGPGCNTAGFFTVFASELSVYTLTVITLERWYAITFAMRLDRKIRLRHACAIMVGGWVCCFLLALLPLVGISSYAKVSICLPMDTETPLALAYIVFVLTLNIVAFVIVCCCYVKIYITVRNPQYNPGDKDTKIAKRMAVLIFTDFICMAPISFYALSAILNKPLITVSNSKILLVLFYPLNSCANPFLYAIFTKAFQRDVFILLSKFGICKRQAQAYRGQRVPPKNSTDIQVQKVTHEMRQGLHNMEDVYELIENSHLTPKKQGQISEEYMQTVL
SMILES,Potency [1],Potency [2],Potency [3],Potency [4],Potency [5],Potency [6],Potency [7],Potency [8],Potency [9],Potency [10],Potency [11],Potency [12],Potency [13],Potency [14],Potency [15],"activity change, positive = activation [16] [%]",Potency [17],Potency [18],Potency [19],Potency [20]
c1ccc(C(O[C@@H]2CCCN(CCc3ccc4c(c3)OCO4)C2)c2ccccc2)cc1,inactive,inactive,inactive,inactive,inactive,inactive,inactive,inactive,–,–,–,–,–,–,–,–,–,–,–,–
O=C(c1ccc(O)c(O)c1)c1ccc(O)cc1O,inactive,–,inactive,–,–,inactive,inactive,–,inactive,inactive,68.5 µM (active),inactive,inactive,inactive,54.4 µM (active),-38,inactive,27.5 µM (active),inactive,–
O=C1CCc2cc(OCCCCc3nnnn3C3CCCCC3)ccc2N1,inactive,inactive,inactive,inactive,–,inactive,–,inactive,–,–,–,–,–,inactive,–,–,inactive,–,–,inactive
CCC(C)[O-].CCC(C)[O-].CCOC(=O)/C=C(/C)[O-].[Al+3],inactive,inactive,inactive,inactive,inactive,inactive,inactive,inactive,–,–,–,–,inactive,inactive,–,–,inactive,inactive,inactive,inactive
Cc1ccc(O)c(N)c1,inactive,inactive,39 µM (active),–,–,inactive,inactive,inactive,–,–,–,–,–,inactive,–,–,inactive,–,–,inactive
[Cu+],inactive,inactive,inactive,inactive,–,inactive,34.7 µM (active),inactive,–,–,–,–,inactive,–,–,–,–,–,inactive,inactive
Cc1cc(C(C)(C)C)c(O)c(C)c1Cn1c(=O)n(Cc2c(C)cc(C(C)(C)C)c(O)c2C)c(=O)n(Cc2c(C)cc(C(C)(C)C)c(O)c2C)c1=O,inactive,inactive,–,inactive,–,inactive,–,inactive,–,–,–,–,inactive,inactive,–,-29.1,–,21.9 µM (active),–,inactive
CC(CO)Oc1ccccc1 (stereo unspecified),inactive,inactive,inactive,inactive,inactive,–,inactive,inactive,–,–,–,–,inactive,inactive,–,–,inactive,inactive,–,inactive
CCC(=O)OC(=O)CC,inactive,–,inactive,inactive,inactive,–,inactive,inactive,inactive,inactive,–,–,inactive,inactive,–,–,inactive,inactive,inactive,inactive
